ELG1 genotoxic: genotoxicity induction in ELG1-luciferase HEK293T cells; HEK293T ELG1-luciferase reporter, luminescence, 16 h; Potency, µM (series often up to 46 µM), actives largely listed as activators; 1.3% of 330,000 active; also: nearly all actives have a fitted effect of over 60% in size
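HEK293T cells expressing luciferase-tagged ELG1 were treated with compound or DMSO for 16 hr at 37°C. Luciferase activity was then read after 30 min with ONE-Glo at room temperature; rising signal flags genetic stress.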
ELG1 repair inh: blocks ELG1-dependent DNA repair in HEK293T cells. HEK293T ELG1-luciferase reporter, luminescence, 16 h; DNA damage induced by 5-fluorouridine. Potency, µM (titrated, usually from 46.1 µM), actives largely listed as inhibitors. 2.3% of 330,000 active. AID 504467; also: nearly all actives have a fitted effect of over 55% in size
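Overnight (16 hr) co-exposure of 2,000 cells/well to 5-fluorouridine and compound at 37 °C preceded detection. Luciferase was quantified via ONE-Glo luminescence; loss of signal denotes inhibition.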
NPC1 promoter act: NPC1 promoter activation | 2.4% of 320,000 active | Huh7 NPC1 promoter luciferase reporter, 24 h | Potency, µM (highest dose often 9.22 µM), usual class: activators; also: nearly all actives have a fitted effect of over 60% in size
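Luminescence from an NPC1 promoter-driven luciferase reporter in stably transfected Huh7 cells was measured after 24 h compound treatment at 37 °C, followed by 10 min ambient incubation with luciferase detection reagent.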
FLuc modulator: firefly luciferase modulation, counter-screen for miR-21 project; Potency, µM (series often up to 57.5 µM), usual class: inhibitors; AID 588342; 6.9% of 360,000 active; P08659; purified FLuc, Km substrates, luminescence inhibition; also: nearly all actives have a fitted effect of over 55% in size
Target sequence (P08659 whole entry, looked up): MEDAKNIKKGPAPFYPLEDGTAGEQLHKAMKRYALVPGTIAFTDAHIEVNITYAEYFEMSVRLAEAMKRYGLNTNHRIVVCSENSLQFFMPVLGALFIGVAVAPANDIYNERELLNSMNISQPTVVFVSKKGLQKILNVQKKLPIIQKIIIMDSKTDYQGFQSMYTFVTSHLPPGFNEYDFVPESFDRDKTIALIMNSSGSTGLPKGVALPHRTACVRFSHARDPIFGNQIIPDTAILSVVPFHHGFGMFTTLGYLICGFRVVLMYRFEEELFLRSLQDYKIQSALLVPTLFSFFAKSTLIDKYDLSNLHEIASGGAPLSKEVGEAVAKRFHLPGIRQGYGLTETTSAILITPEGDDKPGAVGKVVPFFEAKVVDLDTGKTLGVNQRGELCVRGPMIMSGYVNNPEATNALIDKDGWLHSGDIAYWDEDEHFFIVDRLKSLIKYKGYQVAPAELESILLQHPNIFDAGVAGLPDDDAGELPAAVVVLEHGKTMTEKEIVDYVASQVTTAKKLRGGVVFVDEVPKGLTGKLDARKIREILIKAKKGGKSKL
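Purified P. pyralis luciferase, 10 nM final, with Km-level 10 uM D-luciferin and 10 uM ATP in 50 mM Tris acetate pH 7.5, 10 mM Mg acetate, 0.01% Tween-20, 0.05% BSA; 6-point qHTS titration about 60 µM downward; luminescence read.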
SMN2 splice up: increases expression of the SMN2 splice variant. HEK293 SMN2-luciferase splicing reporter, luminescence, 30-36 h. Potency, µM (top dose mostly 46.1 µM), actives largely listed as activators. 2.8% of 210,000 active. AID 1458; also: nearly all actives have a fitted effect of over 55% in size
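HEK293 cells carry an SMN2 […]–luciferase reporter in which exon 7 inclusion puts luciferase in frame. Cells were plated 10-12 h before compound addition, then incubated 30-36 h at 37C. ONE-Glo luminescence was read; sodium butyrate at 4.5 mM final served as control.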
Rab9 promoter act: activates the Rab9 promoter. 2.8% of 320,000 active. Huh7 Rab9 promoter-luciferase reporter, luminescence, 24 h. AID 485297. Potency, µM (titrated, usually from 9.22 µM), usual class: activators; also: nearly all actives have a fitted effect of over 60% in size
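Stable Rab9-luc Huh7, 1500 cells/well, 2 h settle; cmpd in DMSO, 24 h, 37 °C/5% CO2; luciferase reagent 10 min RT; luminescence.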
Hits are given with their value; n = inactive; u = inconclusive; x = not tested or not shown; [ ] = dose if it differs, or a comment. A selection: hits, their analogues and other compounds. The true share with any hit is near 9.2%. Calls follow the shape of the dose curve; as a rule, active = well fitted curve in the direction sought with a large enough effect; inconclusive = small, poorly fitted or top-dose-only effect, or another doubt; inactive = no such curve, though single readings can be large; an effect the other way counts as inactive or inconclusive.

SMILES	ELG1 genotoxic	ELG1 repair inh	NPC1 promoter act	FLuc modulator	SMN2 splice up	Rab9 promoter act
CCOc1ccc(/C=C2/C(=O)N(c3ccc(OC)cc3)C(=S)N2CC(=O)OC)cc1OCC	u	u	u	6.01µM	12.6µM	u
Cc1cc(C)c(C(=O)/C=C/C=C/c2ccccc2)c(=O)[nH]1	n	n	n	u	n	n
COc1cc2cc(CN(Cc3cccs3)C(=S)Nc3cccc(C)c3)c(=O)[nH]c2cc1OC	n	7.3µM	n	n	n	n
O=C(c1cccc(Cl)c1)N1CCN(S(=O)(=O)c2ccc(Cl)s2)CC1	n	n	n	n	x	n
Cc1cccc(NS(=O)(=O)c2ccc(C(=O)NCC(c3ccccc3)N(C)C)cc2)c1C (stereo unspecified)	n	n	n	n	x	n
COc1ccc(/C=C2\SC(=S)N(NC(=O)c3ccncc3)C2=O)cc1OC	n	n	n	u	n	n
Cc1ccc(-n2c3nc(=O)[nH]c(=O)c-3cc3c(C)nn(-c4ccccc4)c32)cc1C	x	x	x	n	n	x
CCCC(=O)Nc1c2c(nn1-c1ccc(C)cc1)CS(=O)(=O)C2	n	n	n	n	x	n
COc1ccc(-c2cn3cccnc3n2)cc1NC(=O)Nc1ccc(Cl)cc1	x	x	x	6µM	x	x
COc1cccc(NC(=O)Nc2nnc(N3C(C)CCCC3C)s2)c1 (stereo unspecified)	n	u	n	21µM	x	n
O=C(Nc1ccc(N2CCOCC2)cc1)c1nc2ccccc2s1	u	u	0.1µM	0.24µM	x	0.1µM
N/C(=N\OS(=O)(=O)c1ccc(Cl)cc1)c1ccccn1	23µM	u	n	n	n	n
O=C(Nc1nc(COc2ccccc2)cs1)C12CC3CC(CC(C3)C1)C2	u	u	n	15.1µM	n	n
COC(=O)c1c(C)[nH]c(C)c1-c1ccccc1Cl	n	n	n	n	n	n
C#CCN(CC=C)C(=O)c1ccc(OC2CCN(S(=O)(=O)N(C)C)CC2)cc1	n	21µM	n	u	x	u
COn1c(C)c(C(C)=O)c2c3nonc3ccc21	n	21µM	n	n	n	n
COc1ccccc1NS(=O)(=O)c1ccc(C)c(C(=O)N2CCCC2)c1	n	n	n	n	x	n
CCOC(=O)c1c(C)c(C(=O)NCCc2ccccc2)c(C)n1C	u	u	u	u	16µM	3.5µM
Cc1ccc2c(CNCc3cccc(Cl)c3)c(C(=O)O)n(Cc3ccc(F)cc3Cl)c2c1	x	x	x	n	x	x
C=CCNc1nc(Nc2ccc(-c3nc4ccccc4o3)cc2)nc(N2CCOCC2)n1	n	15µM	n	n	n	n
CCOc1ccccc1-c1nnc(SCC(=O)NC2CC2)n1CC	n	n	n	n	x	n
COc1ccc(OC)c(N=Cc2c(O)c3ccccc3oc2=O)c1	n	n	n	n	x	n
Cc1oc(/N=C/c2ccccc2)c(C#N)c1C	n	n	n	12µM	x	n
CN(C)c1ccc(C(=O)NCC2CCCO2)cc1 (stereo unspecified)	u	u	u	u	25µM	n
Cc1c(NC(=O)CSc2ccc(Cl)cc2)cccc1-c1nc2ncccc2o1	n	9.2µM	n	n	n	n
SMILES	ELG1 genotoxic	ELG1 repair inh	NPC1 promoter act	FLuc modulator	SMN2 splice up	Rab9 promoter act
O=C(Nc1nccs1)c1cccc(NC(=O)c2ccco2)c1	n	23.1µM	n	u	n	n
CC(C)c1ccc(NC(=O)Nc2csc3c2CCCC3)cc1	x	x	x	4.8µM	n	x
CC(Sc1nc(-c2ccc(F)cc2)cs1)C(=O)N1c2ccccc2CC1C (stereo unspecified)	n	26µM	n	n	n	n
Nc1nc(CSCCO)nc(Nc2ccccc2)n1	n	n	n	n	n	n
O=C(COc1ccc(Br)cc1Cl)c1ccc[nH]1	n	u	u	19µM	u	3.98µM
COCCCNc1oc(/C=C/c2cc(OC)c(OC)c(OC)c2)nc1C#N	x	x	x	n	u	x
Cn1c(SCC(=O)NCc2ccco2)nnc1C1CCCC1	n	n	n	n	x	n
COc1ccc([C@H]2CC(=O)C=C(c3ccnc4ccc(Cl)cc34)C2)cc1	n	n	n	n	x	n
NC(=O)C1CCN(C(=O)CN2C(=O)c3ccccc3S2(=O)=O)CC1	n	n	n	n	n	n
C/C(=N\NC(=O)c1ccc(Cl)cc1)c1ccc(Br)s1	n	u	n	u	n	n
O=C(O)C1CCCCC1C(=O)Nc1ccc(-c2ccccc2)cc1 (stereo unspecified)	u	u	n	17µM	n	u
Cc1ccsc1/C=N/N=C/c1sccc1C	u	u	4µM	1.1µM	x	1.6µM
CCCCc1nc2cc(C(=O)NCc3ccccn3)ccc2o1	n	u	n	n	x	n
Cc1ccc(-n2ncc(Cl)c2C(=O)NC2CC2)cc1	u	u	3.2µM	11µM	x	1.8µM
COc1ccccc1NC(=O)C(C)OC(=O)CC1CCCCC1 (stereo unspecified)	n	n	n	n	x	n
CCc1nc(Nc2ccc(O)cc2)c2oc3ccccc3c2n1	n	16.4µM	n	19µM	x	n
Cc1ccccc1-n1c(SCC(=O)Nc2ccccc2)nc2nc3c(cc2c1=O)CCCC3	n	23µM	n	n	n	n
CC1(C)Cc2c(sc(NC(=O)Nc3ccccc3)c2C(N)=O)CO1	u	u	4.47µM	12µM	x	1.26µM
Fc1ccc(Nc2ccnc(Nc3ccc(F)cc3)n2)cc1	u	u	u	8.49µM	x	u
O=C(Cc1ccccc1)Nc1cccc(-c2nc3cccnc3s2)c1	x	x	x	n	x	x
Cc1cn2c(=O)cc(COc3cccc(NC(=O)c4ccc(C(C)(C)C)cc4)c3)nc2s1	x	x	x	1.2µM	n	x
COc1ccc(CCNc2oc(/C=C/c3cc(OC)c(OC)c(OC)c3)nc2C#N)cc1OC	x	x	x	n	n	x
Cc1cccc(C(=O)NCC2CCCO2)c1 (stereo unspecified)	n	u	n	n	n	n
CN(C(=O)Nc1cccc(C(F)(F)F)c1)C1CCCCC1	n	n	n	n	x	u
CCn1c(=O)cc(SCC(=O)NCc2ccc(OC)cc2OC)c2ccccc21	x	x	x	n	n	x
SMILES	ELG1 genotoxic	ELG1 repair inh	NPC1 promoter act	FLuc modulator	SMN2 splice up	Rab9 promoter act
O=C1NCCn2ccc(=O)cc21	n	n	n	n	x	n
CC1CCCC(NC(=O)COC(=O)COc2cccc(F)c2)C1C (stereo unspecified)	n	n	x	x	x	x
O=C(Cc1ccc(Br)cc1)c1ccc(O)cc1O	u	u	3.2µM	15µM	x	u
C=CC(C)(C)c1cc2cc3ccoc3cc2oc1=O	n	n	n	21µM	n	n
O=C(CCS(=O)(=O)c1cccc2nonc12)Nc1ccc(F)cc1F	x	x	x	n	x	x
Cc1cc(C(=O)Nc2nnc(-c3ccccc3)s2)no1	n	u	n	27µM	n	u
O=C(Cc1ccccc1)NCc1ccc2c(c1)OCO2	14.6µM	u	2.82µM	7.57µM	n	u

Screens deposited in PubChem BioAssay by National Center for Advancing Translational Sciences (NCATS).
